# Laboratory results published in the supplement of paper PMC6555819.
# How the values were obtained:
# Assay in all cases: PBM binding z-score (relative to random genomic background probes); higher = stronger binding; sequences stand for … in GC…GCGATTGACAGCGTAGAATGAAGG
# [1] = system: FXR:RXRa (NR concentration 270 nM, RXRa partner concentration 90 nM)
# Outline: (§1)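 Custom Agilent 4×180K protein-binding microarrays carried double-stranded probes, each with a 34-nt variable region. These regions held direct-repeat seeds, single-nucleotide variants, half-site ablations and random human genomic background sequences. Ligand-free nuclear receptor dimers were incubated on the arrays for 1 h, antibodies against each partner (one per run) detected binding, and scanned fluorescence was regression-normalized. Binding z-scores take the random background probes as reference.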
# [2] = system: LXRa:RXRa (NR concentration 270 nM, RXRa partner concentration 90 nM)
# Outline: as §1
# [3] = system: LXRa homodimer (NR concentration 270 nM)
# Outline: as §1
# [4] = system: LXRb:RXRa (NR concentration 270 nM, RXRa partner concentration 90 nM)
# Outline: as §1
# [5] = system: LXRb homodimer (NR concentration 270 nM)
# Outline: as §1
# [6] = system: PPARa:RXRa (NR concentration 270 nM, RXRa partner concentration 90 nM)
# Outline: as §1
# [7] = system: PPARg:RXRa (NR concentration 180 nM, RXRa partner concentration 90 nM)
# Outline: as §1
# [8] = system: PPARg:RXRa 270nM:90nM, anti-RXR (NR concentration 270 nM, RXRa partner concentration 90 nM)
# Outline: as §1
# [9] = system: PPARg:RXRa 30nM:10nM, anti-RXR (NR concentration 30 nM, RXRa partner concentration 10 nM)
# Outline: as §1
# [10] = system: PPARg:RXRa 90nM:30nM, anti-RXR (NR concentration 90 nM, RXRa partner concentration 30 nM)
# Outline: as §1
# [11] = system: PPARg:RXRa DBDmut IVT, anti-RXR (DBD mutation: RXRa K156A/R161A, NR concentration 270 nM, RXRa partner concentration 90 nM)
# Outline: as §1
# [12] = system: PPARg:RXRa IVT, anti-PPARg (NR concentration 270 nM, RXRa partner concentration 90 nM)
# Outline: as §1
# [13] = system: PPARg DBDmut:RXRa IVT, anti-PPARg (DBD mutation: PPARg1 K132A/R137A, NR concentration 270 nM, RXRa partner concentration 90 nM)
# Outline: as §1
# [14] = system: PPARg DBDmut IVT, anti-PPARg (DBD mutation: PPARg1 K132A/R137A, NR concentration 270 nM)
# Outline: as §1
# [15] = system: PPARg homodimer (NR concentration 180 nM)
# Outline: as §1
# [16] = system: PXR:RXRa (NR concentration 270 nM, RXRa partner concentration 90 nM)
# Outline: as §1
# [17] = system: PXR homodimer (NR concentration 270 nM)
# Outline: as §1
# [18] = system: RARa:RXR (NR concentration 270 nM, RXRa partner concentration 90 nM)
# Outline: as §1
# [19] = system: RARa homodimer (NR concentration 270 nM)
# Outline: as §1
# [20] = system: RARb:RXRa (NR concentration 270 nM, RXRa partner concentration 90 nM)
# Outline: as §1
Sequence,PBM binding z-score [1],PBM binding z-score [2],PBM binding z-score [3],PBM binding z-score [4],PBM binding z-score [5],PBM binding z-score [6],PBM binding z-score [7],PBM binding z-score [8],PBM binding z-score [9],PBM binding z-score [10],PBM binding z-score [11],PBM binding z-score [12],PBM binding z-score [13],PBM binding z-score [14],PBM binding z-score [15],PBM binding z-score [16],PBM binding z-score [17],PBM binding z-score [18],PBM binding z-score [19],PBM binding z-score [20]
TCTAGCAGACCAGAGGGTCACTCAAGAGGTACGG,0.955,0.817,-0.662,1.1,-1.39,2.15,0.882,1.31,1.8,1.61,0.667,-0.0326,-0.965,-2.06,0.364,1.38,-0.694,1.85,-0.734,1.81
ATCGAAAGGTCGAGGTGCGTATAGAGAAAGGGAA,3.98,3.27,-0.147,2.47,0.277,4.37,2.48,3.13,1.09,2.17,-0.194,1.03,0.819,0.0547,1.09,2.33,0.0206,3.2,0.4,3.98
CATACAGTGTCAGCTAGGCCAGAGTAGGGACGGC,-0.279,-0.284,-0.667,-0.652,0.0378,-0.3,0.467,-0.284,-0.315,-0.243,-0.0696,0.608,0.171,-0.0038,-0.0558,-0.453,-0.457,-0.228,0.038,1.04
GCTAGTTGGTCAGTAACAGGTCACACACCGGTCG,0.984,1.45,1.48,1.39,-0.167,2.06,0.82,1.12,-0.211,0.627,0.713,1.57,-0.131,0.285,1.45,1.85,0.169,2.32,1.15,2.24
AATCAAAGTTCATCTAGGTAACGTAAGATATGCT,6.64,6.2,7.11,4.15,2.37,4.75,4.35,4.25,2.04,3.19,0.153,2.87,1.79,1.11,2.75,4.95,7.06,3.24,1.38,5.22
ATTAGCAGGCCAAGTTTGGGTCACTCAAACAAAG,0.082,0.215,-0.128,0.803,-0.539,1.62,0.124,0.309,-0.279,0.138,0.708,1.31,-0.0201,-0.208,0.531,0.924,0.144,1.97,-0.273,1.83
TCTTGTAGATCAGCAGGTTAAGTAAGCTGGCCAA,0.169,0.366,-0.23,0.424,-0.524,0.865,-0.624,1.25,2.73,2.04,1.65,0.766,-0.114,-0.0421,0.0118,0.266,-0.355,0.553,-0.134,0.298
AATACAGGGTCTTCGTAGGCCAGAGTACGCACAG,-0.0491,0.0766,-0.419,-0.205,-0.311,0.156,0.75,0.174,0.334,0.137,0.0875,0.764,0.236,0.68,-0.584,-0.0215,-0.304,0.585,0.404,0.544
GCGAGTTGGTCAGTAAAAGGTCACACACCGGTCG,3.43,4.42,4.78,4.07,0.343,4.36,3,4.71,2.22,4.23,0.617,2.26,0.948,-0.184,4.06,5.14,1.31,5.93,2.5,4.33
GATACAGGGTCAAGGCTAGAGTACGCGTATTGAT,6.01,4.13,0.107,3.78,0.158,5.61,5.73,5.61,2.19,4.21,3.54,3.94,1.02,0.742,1.69,3.72,0.503,4.37,0.567,4.43
TTACCAAGTTGAGCTGAGGTCGTTGATCCAACTC,0.614,0.638,-0.367,0.536,-0.873,1.03,-0.512,0.423,0.243,-0.0903,-0.673,0.221,-0.252,-0.114,-0.328,3.88,0.614,1.76,-0.601,0.659
ATAATGAGGTTAAGATCAGGGAAACAGAATACAT,2.39,2.59,0.379,2.15,0.727,3.79,3.01,2.48,1.48,2.19,3.08,3.32,1.83,1.92,1.15,1.31,0.654,2.22,0.709,2.22
CAAACTAGGGCAAGGTCAAAGTCGGTTTGTGCCA,5.18,4.46,2.44,3.77,0.468,5.56,7.92,6.99,4.88,7.3,7.65,7.58,2.3,3.24,3.66,4.71,1.95,4.96,2.12,4.14
ACGAGTTGGTCAGCTGAGGTCACACACAATTCGG,3.59,3.08,1.81,3.17,-0.229,3.6,1.64,2.17,0.283,1.3,0.74,1.98,-0.0405,0.48,2.66,5.43,2.1,4.82,0.588,3.59
